This note sets out measurements from PubChem BioAssay (NCI).

The panel holds about 83,000 compounds, 20% with a hit somewhere; the sample as a whole holds those more often.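 Compound tested at a single concentration for 48 hours in 96-well plates; a percent growth value below 10 was scored as active.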 Calls of active or inactive are those of the source.

The test system of the assay is HL-60(TB) leukemia. Briefly: NCI-60 one-dose screen, 48 h (100 = growth as untreated, 0 = no growth, -100 = all killed). Conditions: 10 µM unless noted.
Regarding `CCN(C(=O)N1CCN(c2cc3c(cc2F)c(=O)c(C(=O)O)cn3C2CC2)CC1)c1nc(-c2ccc(C)cc2)cs1`, the growth is 7.49% (active). The result for `COc1ccc(-c2nc3cc(C(=O)Nc4cc(OC)c(OC)c(OC)c4)ccc3n2C2CCCCC2)cc1` reads 85.9% (inactive); that for `O=C1C(N2CCOCC2)=C(I)C(=O)c2ncccc21`, 80.9% (inactive). The value for `CC1CCCC(CC(N)=O)CC1` (stereo not given) was 90.5% (inactive); that for `O=C(NC1CC1)c1cc2n(n1)CC(c1ccccc1)N2` (stereo not given) was 107% (inactive). Consider `N#CSCC1CC(O)(c2ccccc2)CC(c2ccc(Cl)cc2)O1` (stereo not given), for which the growth was -30.9% (active). With `Cc1nc2sc(C(=O)Nc3cccc(Br)c3)c(N)c2cc1C(O)c1ccccc1` (stereo not given), the growth is -27.4% (active). The result for `Nc1c(C(=O)Nc2ccccn2)sc2nc3c(cc12)C(O)CCC3` (stereo not given) reads 9.6% (active). The result for `CCN(CC)C(=O)CC1=C(C)/C(=C/c2[nH]c(-c3ccc[nH]3)cc2OC)N=C1C` reads 0.518% (active). The value for `O=C(/C=C/c1ccco1)Nc1ncc(Cc2cc(Cl)ccc2Cl)s1` was -50% (active); that for `COc1cc(NCc2cn(-c3ccc(C(=O)O)cc3)nc2-c2ccc(C(=O)O)cc2)cc(OC)c1OC` was 120% (inactive); that for `CCN1CCN(c2ccc(Nc3ncnc4c3nnn4CCc3cc(OC)cc(OC)c3)cc2)CC1` was 87.8% (inactive). `O=C(Nc1ccncc1)C(=O)c1cn(S(=O)(=O)c2cccc(Cl)c2)c2ccccc12`: the growth is 41.8% (inactive). The value for `CCC(=C(c1ccc(OCCN(CC)CC)cc1)c1ccc(OCCN(CC)CC)cc1)c1ccc(Cl)cc1` was -51.6% (active). The result for `O=C1c2ccccc2C(=O)N1c1ccccc1` reads 111% (inactive).
